IDE exosite inh – exo-site inhibitors of human insulin-degrading enzyme | P14735 | purified IDE, FL-6b probe fluorescence polarization; stronger effect = lower value | z-score at 20 µM | hit rate 6.3% among 17,000;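 active = z-score of -3 or lower, meaning strong loss of probe binding signal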;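 note: His-tagged human IDE residues 42-1019 made in E. coli with 30 nM FL-6b probe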
Target sequence (P14735 42-1019 limits assumed): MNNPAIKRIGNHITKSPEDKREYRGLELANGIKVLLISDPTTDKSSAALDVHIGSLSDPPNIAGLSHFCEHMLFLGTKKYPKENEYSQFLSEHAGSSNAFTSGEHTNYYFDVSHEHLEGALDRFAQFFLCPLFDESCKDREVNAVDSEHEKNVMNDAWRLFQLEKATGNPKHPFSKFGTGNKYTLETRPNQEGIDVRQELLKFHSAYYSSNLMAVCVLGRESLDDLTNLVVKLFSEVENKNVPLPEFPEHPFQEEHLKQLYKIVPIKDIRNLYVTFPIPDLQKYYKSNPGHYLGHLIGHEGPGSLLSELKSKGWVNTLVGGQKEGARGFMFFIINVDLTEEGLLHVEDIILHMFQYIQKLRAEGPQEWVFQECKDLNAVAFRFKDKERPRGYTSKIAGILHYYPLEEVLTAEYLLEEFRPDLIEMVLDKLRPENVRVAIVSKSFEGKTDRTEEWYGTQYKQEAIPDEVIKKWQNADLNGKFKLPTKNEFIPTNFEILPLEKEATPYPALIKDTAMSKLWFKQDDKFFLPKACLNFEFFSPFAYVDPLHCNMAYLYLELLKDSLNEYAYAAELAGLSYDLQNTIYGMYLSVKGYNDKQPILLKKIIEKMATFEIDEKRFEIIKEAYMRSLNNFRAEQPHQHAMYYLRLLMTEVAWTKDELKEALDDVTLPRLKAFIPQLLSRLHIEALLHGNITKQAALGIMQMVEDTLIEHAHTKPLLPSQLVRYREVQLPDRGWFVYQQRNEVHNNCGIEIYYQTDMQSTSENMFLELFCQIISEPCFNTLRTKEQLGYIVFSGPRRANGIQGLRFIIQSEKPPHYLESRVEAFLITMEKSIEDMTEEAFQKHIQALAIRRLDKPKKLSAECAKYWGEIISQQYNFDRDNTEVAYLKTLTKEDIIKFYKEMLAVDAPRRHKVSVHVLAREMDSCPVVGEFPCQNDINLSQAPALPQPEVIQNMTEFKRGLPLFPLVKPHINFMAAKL
Hits are given with their value. This excerpt belongs to a sample that is enriched for hits.

COc1ccc2c3c([nH]c2c1)[C@H](CO)N(Cc1ccccc1)CC31CCN(C(=O)NC(C)C)CC1 was read as IDE exosite inh inactive.
Screening C[C@@H]1CN([C@H](C)CO)C(=O)c2cc(NC(=O)Cc3ccccc3)ccc2O[C@@H](C)CCCCO[C@H]1CN(C)Cc1ccncc1 returned IDE exosite inh inactive.
Cc1cccc(-c2ccc([C@H]3[C@@H](CO)N4C(=O)CN(S(=O)(=O)c5cccc(F)c5)C[C@@H]34)cc2)c1 was read as IDE exosite inh inactive.
For CCCNC(=O)Nc1ccc2c(c1)OC[C@H](C)N(S(C)(=O)=O)C[C@H](C)[C@@H](OC)CN(C)C2=O the results were IDE exosite inh inactive.
Screening O=C(c1ccccn1)N1CC(=O)N2[C@H](C1)[C@H](c1ccc(C#CC3CCCC3)cc1)[C@@H]2CO returned IDE exosite inh inactive.
`COc1cccc(-c2ccc([C@H]3[C@@H](CO)N4CCCCN(C(=O)NC(C)C)C[C@@H]34)cc2)c1` gave IDE exosite inh -5.8.
Screening CC(C)C#Cc1ccc([C@@H]2[C@H](CO)N3C(=O)CN(C(=O)NC4CCCC4)C[C@@H]23)cc1 returned IDE exosite inh inactive.
For CN(C)CC(=O)N[C@H]1CC[C@H](CCNC(=O)C2CCC2)O[C@@H]1CO the results were IDE exosite inh inactive.
`CC(C)C#Cc1ccc([C@H]2[C@H](CO)N3CCCCN(S(=O)(=O)Cc4ccccc4)C[C@@H]23)cc1` gave IDE exosite inh inactive.
Screening C[C@@H]1CN([C@@H](C)CO)C(=O)c2cc(N(C)C)ccc2O[C@@H](C)CCCCO[C@H]1CN(C)S(=O)(=O)c1cn(C)cn1 returned IDE exosite inh inactive.
OC[C@H]1[C@@H](c2ccc(/C=C/c3ccccc3)cc2)[C@@H]2CN(Cc3ccncc3)CCCCN12 was read as IDE exosite inh -7.9.
For C[C@H](O)C#Cc1ccc([C@@H]2[C@@H](CO)N3CCCCN(CC4CCOCC4)C[C@@H]23)cc1 the results were IDE exosite inh inactive.
Screening N#C[C@@H]1[C@H](c2ccc(C3=CCCCC3)cc2)[C@@H](CO)N1S(=O)(=O)c1cccc(F)c1 returned IDE exosite inh inactive.
For Cc1ccc(CN2CC(=O)N3[C@@H](CO)[C@H](c4ccc(-c5cccnc5)cc4)[C@@H]3C2)cc1 the results were IDE exosite inh -3.1.
For CCC(=O)N(C)C[C@H]1N[C@@H](CO)[C@H]1c1ccc(-c2cccc(C#N)c2)cc1 the results were IDE exosite inh inactive.
`Cc1ccccc1-c1ccc([C@@H]2[C@@H](CO)N3CCCCN(C(=O)c4cccnc4)C[C@H]23)cc1` gave IDE exosite inh inactive.
For COc1ccc(-c2ccc([C@@H]3[C@@H](C#N)N(C(=O)NC4CCCCC4)[C@H]3CO)cc2)cc1 the results were IDE exosite inh inactive.
OC[C@@H]1[C@H](c2ccc(-c3ccccc3F)cc2)[C@H]2CN(Cc3ccncc3)CCCCN12 was read as IDE exosite inh inactive.
For COCC(=O)N1CCCCN2[C@@H](CO)[C@H](c3ccc(-c4ccc(C)cc4)cc3)[C@@H]2C1 the results were IDE exosite inh inactive.
For CN(C)CC(=O)N1[C@H](CO)[C@H](c2ccc(/C=C/c3ccccc3)cc2)[C@@H]1C#N the results were IDE exosite inh inactive.
Screening CC(C)N(C[C@H]1[C@@H](c2ccccc2)[C@@H](CO)N1CC1CC1)C(=O)C1CCC1 returned IDE exosite inh inactive.
O=C1CN(S(=O)(=O)Cc2ccccc2)C[C@@H]2[C@H](c3ccc(C#CC4CC4)cc3)[C@@H](CO)N12 was read as IDE exosite inh inactive.
`CCCC#Cc1ccc([C@H]2[C@@H](CO)N3C(=O)CN(C(=O)Nc4ccccc4)C[C@@H]23)cc1` gave IDE exosite inh inactive.
For COc1ccc2c3c([nH]c2c1)[C@H](CO)N(Cc1ccc(Cl)cc1)CC31CCN(Cc2nccs2)CC1 the results were IDE exosite inh inactive.
COc1ccc2c3c([nH]c2c1)[C@H](CO)N(CC1CC1)CC31CCN(C(=O)Nc2cccc(F)c2)CC1 was read as IDE exosite inh inactive.
`O=C(Nc1cccc(F)c1)N1CCCCN2[C@H](CO)[C@H](c3ccc(C#Cc4ccccc4)cc3)[C@H]2C1` gave IDE exosite inh inactive.
`COc1ccccc1-c1ccc([C@H]2[C@@H](C#N)N(C(=O)C3CC3)[C@H]2CO)cc1` gave IDE exosite inh -5.35.
Screening COCC#Cc1ccc([C@H]2[C@@H](CO)N3C(=O)CN(C(=O)CN4CCOCC4)C[C@H]23)cc1 returned IDE exosite inh inactive.
For C/C=C/c1ccc([C@H]2[C@@H](CO)N(Cc3ccc(F)cc3)[C@H]2CNC(C)=O)cc1 the results were IDE exosite inh inactive.
Screening COc1ccc(-c2ccc([C@@H]3[C@@H](CO)N(C(=O)C4CCOCC4)[C@H]3C#N)cc2)cc1 returned IDE exosite inh inactive.
Screening CN1c2ccc(-c3ccccc3)cc2[C@@H]2[C@@H](CCN2C(=O)NC2CCCCC2)[C@@H]1CO returned IDE exosite inh inactive.
Screening COCC(=O)N1CCCCN2[C@H](CO)[C@H](c3ccc(-c4ccc(C)cc4)cc3)[C@@H]2C1 returned IDE exosite inh inactive.
Screening N#C[C@@H]1[C@H](c2ccccc2C2=CCCC2)[C@@H](CO)N1C(=O)C1CCCC1 returned IDE exosite inh inactive.
C/C=C/c1cccc(-c2nc(C(=O)NCCN3CCCCC3)cc3c2[C@H](CCO)N([S@@](=O)C(C)(C)C)C3)c1 was read as IDE exosite inh inactive.
For Cc1ccccc1S(=O)(=O)N1CCCCN2[C@H](CO)[C@@H](c3ccc(-c4cccnc4)cc3)[C@@H]2C1 the results were IDE exosite inh -12.
`O=C(c1ccc(F)cc1)N1CC(=O)N2[C@H](C1)[C@H](c1ccc(/C=C/c3ccccc3)cc1)[C@@H]2CO` gave IDE exosite inh inactive.
Screening CC(C)CC#Cc1ccc([C@@H]2[C@H]3CN(C(=O)Nc4cc(F)ccc4F)CC(=O)N3[C@H]2CO)cc1 returned IDE exosite inh inactive.
Screening CN(C)CC(=O)N1CCCCN2[C@H](CO)[C@@H](c3ccc(/C=C/c4ccccc4)cc3)[C@@H]2C1 returned IDE exosite inh -12.
Screening COc1ccc(-c2ccc([C@H]3[C@H](C#N)N(C(=O)C4CC4)[C@H]3CO)cc2)cc1 returned IDE exosite inh inactive.
COc1ccc(S(=O)(=O)N(C)C[C@H]2Oc3ccc(NC(=O)Nc4ccc(C(F)(F)F)cc4)cc3C(=O)N([C@@H](C)CO)C[C@@H]2C)cc1 was read as IDE exosite inh inactive.
O=S(=O)(Cc1ccccc1)N1[C@@H]2CNC[C@H]1C2c1ccc(-c2ccccc2)cc1 (stereo not given in full) was read as IDE exosite inh inactive.
Screening CC(C)C#Cc1ccc([C@@H]2[C@@H](CO)N3C(=O)CN(C(=O)c4ccccn4)C[C@H]23)cc1 returned IDE exosite inh inactive.
Screening COc1ccc(NC(=O)N2CCCCN3[C@H](C2)[C@@H](c2ccc(-c4ccccc4C)cc2)[C@@H]3CO)cc1 returned IDE exosite inh -4.1.
Screening O=C(CN1CCOCC1)N1CCCCN2[C@H](CO)[C@H](c3ccc(C#Cc4ccccc4F)cc3)[C@H]2C1 returned IDE exosite inh -5.5.
COc1cccc(-c2ccc([C@@H]3[C@H]4CN(C(=O)C5CCCCC5)CC(=O)N4[C@H]3CO)cc2)c1 was read as IDE exosite inh -7.61.
`CCN(C[C@@H]1[C@@H](c2ccccc2)[C@H](CO)N1C(C)=O)C(=O)NC1CCCC1` gave IDE exosite inh inactive.
O=C(CC1CC1)N1CC(=O)N2[C@@H](CO)[C@@H](c3ccc(-c4cccnc4)cc3)[C@@H]2C1 was read as IDE exosite inh inactive.

Source: PubChem BioAssay
